PubChem BioAssay (NCI)
About 83,000 compounds went through this panel and 20% of them were active in at least one assay; those are over-represented in the sample as a whole.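 Percent growth is the endpoint: 0 to 100 indicates growth inhibition (40 means 60% inhibition), 0 means no net growth, and negative values indicate cell death.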 Values without a mark were called inactive. Active and inactive are the calls of the source. Rule for the calls: active = growth percent below 10; inactive = the rest.

Each compound was assayed on OVCAR-4 ovarian (assay: NCI-60 one-dose screen, 48 h (100 = growth as untreated, 0 = no growth, -100 = all killed)). Conditions: 10 µM unless noted.

Row | SMILES | growth
1 | COc1ccc(Cn2cc3c(c2-c2ccccc2)CCc2cnoc2-3)cc1OC | 41.5%
2 | Cc1ccc2c(O)c(O)cc(NC(C)CCCN)c2n1 (stereo not given) | 6.99% (active)
3 | CC(C)(C)c1ccc([I+]c2ccc(C(C)(C)C)cc2)cc1 | 18.3%
4 | COC(=O)/C(Br)=C/c1c[nH]c2ccc(Br)cc12 | 87.2%
5 | COC(=O)c1ccc2[nH]c(O)c(C(=Nc3ccc(N(C)C(=O)CN4CCN(C)CC4)cc3)c3cccc(OC)c3)c2c1 | 25.4%
6 | C#CCCCCCCC[C@@H]1OC(=O)[C@H]([C@@H](C)CC)NC(=O)[C@@H]([C@@H](C)CC)NC(=O)CC(=O)[C@@H]1C | 99.3%
7 | COC(=O)c1ccc2[nH]c(O)c(C(=Nc3ccc(N(C)C(=O)CN4CCN(C)CC4)cc3)c3ccc(C)cc3)c2c1 | -64.3% (active)
8 | COC(=O)C(C)[C@H]1CC[C@@H]2[C@]1(C)CC=C1[C@]23C=C[C@]2(C[C@@H](OC(C)=O)CC[C@]12C)C(C(=O)OC)C3C(=O)OC (stereo not given in full) | 85.7%
9 | Cc1nc2c(nnn2-c2ccccc2)c2nc(-c3ccccc3)oc(=O)c12 | 115%
10 | CC(O)C(N)=O (stereo not given) | 97.4%
11 | Nc1nc2c(c3cnccc13)C(c1cccc(Cl)c1)Cc1cnccc1-2 (stereo not given) | 32.1%
12 | CC(=O)OCC1O[C@@H](OC(C)=O)[C@@H](NC(=O)NS(=O)(=O)c2ccccc2)C(OC(C)=O)[C@@H]1OC(C)=O (stereo not given in full) | 109%
13 | CCOC(=O)c1ccc2n1CCCc1cnc(NC(C)=O)nc1-2 | 104%
14 | CCCCCCCCCCCCCCCCCC1=NCCN1CCNC(C)=O | 95.2%
15 | Clc1ccc(N/N=C(/c2ccccc2)c2ccccn2)nc1 | 24.5%
16 | COc1ccc(-n2nnnc2-c2cn[nH]c2C(F)(F)F)cc1 | 79.1%
17 | COc1cc2ncnc(-n3ncc4cc(NC(=O)Nc5ccc(Cl)c(Cl)c5)ccc43)c2cc1OC | -32.3% (active)
18 | CCOC(=O)c1c(C)oc2ncnc(Nc3ccc(C(=O)NCCc4ccccc4)cc3)c12 | 45.5%
19 | CC(=O)/C(=C/c1ccc(-c2ccccc2)cc1)C(=O)c1ccccc1 | 85.8%
20 | N=C(N)c1ccc(-c2ccc(-c3ccc(F)cc3)s2)cc1 | -70.8% (active)

Row | SMILES | growth
21 | NC(=O)CC(NC(=O)COc1ccc(Cl)cc1Cl)C(=O)O (stereo not given) | 112%
22 | Cc1nc(NC(=O)NC2CCCCC2)sc1C(=O)NN | 109%
23 | CCOC(=O)C1=C(C(F)(F)F)NC(=S)NC1CN1C(=O)c2ccccc2C1=O (stereo not given) | 117%
24 | NC(=O)c1c(Nc2ccccc2)nn2cc(-c3nc4ccccc4s3)c(N)nc12 | 97.1%
25 | O=C(/C=C/c1ccc(Br)cc1)c1ccccc1 | 96.3%
26 | Cc1c(O)c(N=Nc2ccc(C(=O)O)c(O)c2)c2ccccc2c1O | 107%
27 | COc1ccc2c(c1)/C(=C/c1c(-c3cc(OC)c(OC)c(OC)c3)nc3sccn13)C(=O)N2 | 95.8%
28 | CCOC(=O)c1cc(C(=O)c2ccc(Br)cc2)n2cc(C)cc(C)c12 | 91.6%
29 | COc1cccc(Cn2cc3c(c2)-c2oncc2CC3)c1 | 50.9%
30 | CCCCCSc1ccc2nc(NC(=O)OCC)sc2c1 | 28.7%
31 | COc1ccc(C2C3(C#N)C(N)=NC(=C(C#N)C#N)C23C#N)cc1OC (stereo not given) | 110%
32 | CCCCCCCCCCCCCCCC[n+]1cccc(C#N)c1 | 56.6%
33 | CC(C)OC(=O)c1ccc2n1CCCc1cnc(Nc3ccccc3)nc1-2 | 61.4%
34 | COc1cc(Cn2ccc3c2-c2oncc2CC3)cc(OC)c1 | 61.7%
35 | COC(=O)c1ccc(C(=Nc2ccc(N(C)C(=O)CN3CCN(C)CC3)cc2)c2c(O)[nH]c3ccc(C(=O)OC)cc23)cc1 | 38.3%
36 | COc1cccc2c1nc1cccc(OC)c1[n+]2[O-] | 69.7%
37 | CC(=O)NNC(=O)c1sc(NC(C)=O)nc1C | 122%
38 | CCOC(=O)NNc1[nH]c(-c2ccc(OC)cc2)cc1C#N | 153%
39 | COc1cc(N)c2nccc(C)c2c1OC | 94.4%
40 | CCOC(=O)c1c2c(cn1Cc1ccccc1)-c1oncc1CC2 | 104%
